Read-out in test [1]: Human Leukocyte Antigen - DR isotype (HLADR), HLA-DRA (gene 3122)
The test can be described thus: BSK_BE3C_HLADR: BioMAP Diversity Plus: BE3C Assay for Human Leukocyte Antigen - DR isotype (HLADR) Biomarker Activity (AID 2283032). The note with it: primary human bronchial epithelial cells; actives raise or lower the signal. The method, boiled down: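 BioMAP BE3C format: human bronchial epithelium, 24 h compound treatment, ELISA detection of HLA-DR, with bidirectional analysis relative to DMSO.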

Read-out in test [2]: Interferon-gamma inducible Protein 10 (IP10), CXCL10 (gene 3627)
Description: BSK_BE3C_IP10: BioMAP Diversity Plus: BE3C Assay for Interferon-gamma inducible Protein 10 (IP10) Biomarker Activity (AID 2283034). To be noted: primary human bronchial epithelial cells; actives raise or lower the signal. In a few lines:
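BE3C cells (human bronchial epithelial, primary); 24 h exposure; ELISA for IP-10; DMSO-referenced bidirectional fit.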

Read-out in test [3]: Monokine induced gamma interferon (MIG), CXCL9 (gene 4283)
Description: BSK_BE3C_MIG: BioMAP Diversity Plus: BE3C Assay for Monokine induced gamma interferon (MIG) Biomarker Activity (AID 2283035).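 Note: MIG protein measured by ELISA in BE3C cultures after 24 h of dosing.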 To be noted: primary human bronchial epithelial cells; actives raise or lower the signal. In a few lines:
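hu bronchial epithelial 1° cells, 24 h cpd; MIG by ELISA; bidirectional fit, DMSO = baseline.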

Read-out in test [4]: Transforming growth factor beta 1 (TGFb1), TGFB1 (gene 7040)
Description: BSK_BE3C_TGFb1: BioMAP Diversity Plus: BE3C Assay for Transforming growth factor beta 1 (TGFb1) Biomarker Activity (AID 2283036;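 note: TGF-b1 protein level measured by ELISA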). To be noted: primary human bronchial epithelial cells; actives raise or lower the signal. In a few lines:
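TGF-b1 measured via ELISA, 24 h after chemical dosing of human bronchial epithelial cells (BE3C). Overt cytotoxicity assessed in parallel by SRB (0.1%, TCA-fixed, 560 nm); analysis bidirectional relative to DMSO.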

Read-out in test [5]: Plasminogen activator inhibitor-1 (PAI1), SERPINE1 (gene 5054)
Description: BSK_BE3C_PAI1: BioMAP Diversity Plus: BE3C Assay for Plasminogen activator inhibitor-1 (PAI1) Biomarker Activity (AID 2283037). To be noted: primary human bronchial epithelial cells; actives raise or lower the signal. In a few lines: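 In this multiplexed primary-cell system, bronchial epithelial cells receive test chemical and are sampled at 24 h. PAI-1 is read by ELISA, with DMSO serving as negative control for bidirectional fitting.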

Read-out in test [6]: urokinase plasminogen activator (uPA), PLAU (gene 5328)
The test can be described thus: BSK_BE3C_uPA: BioMAP Diversity Plus: BE3C Assay for urokinase plasminogen activator (uPA) Biomarker Activity (AID 2283038).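 Note: uPA protein level quantified by ELISA in cell cultures; uPA read one day after compound addition.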 To be noted: primary human bronchial epithelial cells; actives raise or lower the signal. In a few lines:
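Bronchial epithelial cells (human, primary); chemical 24 h; uPA by ELISA; bidirectional fit vs DMSO. SRB (0.1%, after 10% TCA fixation, 560 nm) in parallel cultures for cytotoxicity.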

Read-out in test [7]: Urokinase-type plasminogen activator receptor (uPAR), PLAUR (gene 5329)
The test can be described thus: BSK_BE3C_uPAR: BioMAP Diversity Plus: BE3C Assay for Urokinase-type plasminogen activator receptor (uPAR) Biomarker Activity (AID 2283039).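 Note: uPAR protein level measured by ELISA on the cells; cells exposed to compound for one day before measurement.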 To be noted: primary human bronchial epithelial cells; actives raise or lower the signal. The method, boiled down:
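Chemically treated human bronchial epithelial cells (lung primary) are assayed for uPAR by ELISA after 24 h, with data fitted in both directions using DMSO as negative control.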

Read-out in test [8]: Interleukin-6 (IL6), IL6 (gene 3569)
Description: BSK_CASM3C_IL6: BioMAP Diversity Plus: CASM3C Assay for Interleukin-6 (IL6) Biomarker Activity for (AID 2283040). The note with it: primary human coronary artery smooth muscle cells; actives raise or lower the signal.

Read-out in test [9]: Tissue plasminogen activator (tPA), PLAT (gene 5327)
The test can be described thus: BSK_BE3C_tPA: BioMAP Diversity Plus: BE3C Assay for Tissue plasminogen activator (tPA) Biomarker Activity (AID 2283041).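 For outcome: tPA level quantified by ELISA one day after compound addition.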 To be noted: primary human bronchial epithelial cells; actives raise or lower the signal. The method, boiled down: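 Using human lung primary bronchial epithelial cells, tPA was measured by ELISA 24 h after dosing; data fitted relative to DMSO.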

Read-out in test [10]: Interleukin-8 (IL8), CXCL8 (gene 3576)
The test can be described thus: BSK_CASM3C_IL8: BioMAP Diversity Plus: CASM3C Assay for Interleukin-8 (IL8) Biomarker Activity (AID 2283042).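 Note: IL-8 protein level quantified by ELISA.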 To be noted: primary human coronary artery smooth muscle cells; actives raise or lower the signal.

Read-out in test [11]: Human Leukocyte Antigen - DR isotype (HLADR), HLA-DRA (gene 3122)
The test can be described thus: BSK_CASM3C_HLADR: BioMAP Diversity Plus: CASM3C Assay for Human Leukocyte Antigen - DR isotype (HLADR) Biomarker Activity (AID 2283043).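 Note: cell-surface HLA-DR protein level quantified by ELISA.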 The note with it: primary human coronary artery smooth muscle cells; actives raise or lower the signal.

Read-out in test [12]: Macrophage colony-stimulating factor (MCSF), CSF1 (gene 1435)
Description: BSK_CASM3C_MCSF: BioMAP Diversity Plus: CASM3C Assay for Macrophage colony-stimulating factor (MCSF) Biomarker Activity (AID 2283044).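 Note: M-CSF protein amount quantified by ELISA after 24 h exposure.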 To be noted: primary human coronary artery smooth muscle cells; actives raise or lower the signal.

Read-out in test [13]: Low-density lipoprotein receptor (LDLR), LDLR (gene 3949)
The test can be described thus: BSK_CASM3C_LDLR: BioMAP Diversity Plus: CASM3C Assay for Low-density lipoprotein receptor (LDLR) Biomarker Activity (AID 2283045).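 Note: LDLR protein level on the cell surface quantified by ELISA.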 To be noted: primary human coronary artery smooth muscle cells; actives raise or lower the signal.

Read-out in test [14]: Monocyte Chemoattractant Protein-1 (MCP1), CCL2 (gene 6347)
Description: BSK_CASM3C_MCP1: BioMAP Diversity Plus: CASM3C Assay for Monocyte Chemoattractant Protein-1 (MCP1) Biomarker Activity (AID 2283046).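 Note: MCP-1 level quantified by ELISA 24 h after dosing.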 The note with it: primary human coronary artery smooth muscle cells; actives raise or lower the signal.

Test [15] is described as follows: BSK_CASM3C_Proliferation: Cell Proliferation Assessment in the BioMAP Diversity Plus: CASM3C Assay (AID 2283047).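 Note: sulforhodamine B total protein stain as relative cell number at 560 nm; sub-confluent cells exposed 48 h before staining; fitted both ways against DMSO so gain or loss of cell number.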 To be noted: primary human coronary artery smooth muscle cells.
Read-out in test [16]: Monokine induced gamma interferon (MIG), CXCL9 (gene 4283)
Description: BSK_CASM3C_MIG: BioMAP Diversity Plus: CASM3C Assay for Monokine induced gamma interferon (MIG) Biomarker Activity (AID 2283048).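 Note: MIG protein level measured by ELISA.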 To be noted: primary human coronary artery smooth muscle cells; actives raise or lower the signal.

Read-out in test [17]: serum amyloid A (SAA), SAA1 (gene 6288)
Description: BSK_CASM3C_SAA: BioMAP Diversity Plus: CASM3C Assay for serum amyloid A (SAA) Biomarker Activity (AID 2283049).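 Note: SAA protein level quantified by ELISA.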 The note with it: primary human coronary artery smooth muscle cells; actives raise or lower the signal.

The nature of test [18]: BSK_CASM3C_SRB: Viability Assessment in the BioMAP Diversity Plus: CASM3C Assay (AID 2283050).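 Note: total protein by SRB staining as cytotoxicity measure in parallel cultures.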 The note with it: primary human coronary artery smooth muscle cells.
Read-out in test [19]: Thrombomodulin, THBD (gene 7056)
The test can be described thus: BSK_CASM3C_Thrombomodulin: BioMAP Diversity Plus: CASM3C Assay for Thrombomodulin Biomarker Activity (AID 2283051).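 Note: thrombomodulin protein level measured by ELISA 24 h after dosing.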 To be noted: primary human coronary artery smooth muscle cells; actives raise or lower the signal.

The structures appear in SMILES notation. Active and inactive are the calls of the source. Rule for the calls: active = hit-call score of the fitted dose curve at least 0.9, where 1 is the maximum; inactive = score below 0.9.

Drawing on PubChem BioAssay (EPA / NIEHS), this text covers outcome and AC50 for seven compounds.

As for `CCCCCC(=O)O`, the result in test [1], in [2], in test [3], in test [4], in test [5] and in test [6] was inactive. In addition, the result in [7], in [8], in test [9], in [10], in test [11] and in test [12] was inactive. The outcome in test [13], in test [14], in test [15], in test [16], in test [17] and in test [18] was inactive. In test [19], the result was inactive.

On to `Cc1ccccc1Cl`, for which the result in test [1], in test [2], in test [3], in test [4], in [5] and in test [6] was inactive. Also, the outcome in test [7], in [8], in test [9], in [10], in [11] and in test [12] was inactive. The result in [13], in test [14], in [15], in [16], in test [17] and in test [18] was inactive. The outcome in test [19] was inactive.

A word on the AC50: it is the midpoint of the concentration-response curve, whichever way the signal moves. As to `CCCCCCCCCCCCCO`, the outcome in [1], in test [3], in [5], in test [6], in test [7] and in [8] was inactive. In addition, the outcome in [10], in test [11], in test [13], in test [16] and in [17] was inactive. Moreover, the AC50 in [2] is 29.7 µM (active); in test [9] it was 26.9 µM (active); in test [12], 34.5 µM (active); in [14], 33.3 µM (active); in test [15] it was 34.2 µM (active); in test [18] it was 34.4 µM (active). For the same compound, in [19], the AC50 was 20.6 µM (active).

For `Cc1ccc(N(C)C)cc1`, the outcome in [1], in test [2], in test [3], in [5], in [6] and in test [7] was inactive. Moreover, the outcome in test [8], in test [9], in test [10], in test [11], in [12] and in test [13] was inactive. In addition, the result in [14], in test [15], in test [16], in test [17], in [18] and in [19] was inactive.

Turning to `CC=Cc1ccc(O)c(OC)c1`, the result in test [1], in test [2], in test [3], in [4], in test [5] and in test [6] was inactive. The result in [7], in test [8], in test [9], in [10], in [11] and in test [12] was inactive. The outcome in test [13], in test [14], in [15], in test [16], in test [17] and in test [18] was inactive. Further, in test [19], the result was inactive.

`Cc1cccc([N+](=O)[O-])c1C`: the result in test [1], in test [2], in [3], in [5], in [6] and in test [7] was inactive. Also, the result in test [8], in [9], in test [10], in [11], in [12] and in [13] was inactive. The result in [14], in test [15], in [16], in test [17], in [18] and in test [19] was inactive.

Take `Cc1ccc(C)c(C)c1`: the outcome in [1], in test [2], in test [3], in test [5], in [6] and in [7] was inactive. In addition, the outcome in test [8], in test [9], in test [10], in test [11], in test [12] and in [13] was inactive. Moreover, the result in [14], in [15], in [16], in [17], in [18] and in test [19] was inactive.
